FECH block: inhibitors of human ferrochelatase, primary screen, biochemical, purified FECH, Ni-mesoporphyrin absorbance; 20,000 tested, 3.3% active; Ni-mesoporphyrin absorbance 550 nm; calls only at 10 µM (by protocol); Ferrochelatase, mitochondrial (Homo sapiens), P22830;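 active = enzyme reaction rate more than 3 SD below the solvent-only control wells on the same plate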;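 also: lower slope than DMSO wells means FECH inhibition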
Target sequence (P22830 whole entry, looked up): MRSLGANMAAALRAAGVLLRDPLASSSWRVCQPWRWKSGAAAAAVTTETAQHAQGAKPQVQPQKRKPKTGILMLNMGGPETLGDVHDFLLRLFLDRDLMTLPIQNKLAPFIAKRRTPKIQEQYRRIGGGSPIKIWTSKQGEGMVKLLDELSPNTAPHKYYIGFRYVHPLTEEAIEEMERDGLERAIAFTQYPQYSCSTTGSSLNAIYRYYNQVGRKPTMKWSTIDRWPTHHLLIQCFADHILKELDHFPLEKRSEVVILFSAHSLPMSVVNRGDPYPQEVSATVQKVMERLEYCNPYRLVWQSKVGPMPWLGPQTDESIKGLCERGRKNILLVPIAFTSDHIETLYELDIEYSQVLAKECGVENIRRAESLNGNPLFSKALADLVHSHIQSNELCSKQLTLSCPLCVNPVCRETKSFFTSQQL
Active calls of the source: *; i = inactive; + = active, no number. The entries come from a sample that favours hits as a whole.

SMILES | FECH block
COc1cccc(-c2cc(N3CCN(S(=O)(=O)c4c(C)noc4C)CC3)ncn2)c1 | +
CC(C)(C)c1ccc(-c2nc3nc(CN4CCN(c5ccccc5)CC4)cc(=O)n3[nH]2)cc1 | i
CCCC(=O)Nc1nc2n(n1)C(c1c(F)cccc1Cl)C=C(c1ccccc1)N2 (centres undefined) | +
Cc1ccc(C(=O)N(Cc2nc3nc(C)cc(C)n3n2)c2ccc(F)cc2)cc1 | i
CCc1cc(Sc2ccccc2NC(=O)Cc2ccccc2C)n2nc(C)nc2n1 | i
CCn1c(=O)n(CCOc2ccc(F)cc2)c(=O)c2cnc(-c3ccc(Cl)cc3)nc21 | +
Cc1cccc(C(=O)N(Cc2nc3nc(C)cc(C)n3n2)c2cccc(C)c2)c1 | i
C=CCN(Cc1cccc(OC)c1)C(=O)c1c(C)nc2sccn12 | i
CCN(CC)CCCNC(=O)C1CCN(c2ccc(-c3ccccc3)nn2)CC1 | i
O=C(Nc1ccccc1C(F)(F)F)N1CCC(n2cnc3cccnc32)CC1 | i
Cc1ccc(C(C)CCN2CCN(Cc3ncccc3C)CC2)o1 (centres undefined) | i
CCCc1c(C)nc2ncnn2c1Sc1ccc(NS(=O)(=O)c2cc(OC)ccc2OC)cc1 | i
CC[C@H]1CN(C(=O)c2cnc(N3CCN(C)CC3)nc2C)CC[C@@]1(C)O | i
Cc1cccc(C(=O)Nc2nc3n(n2)C(c2c(F)cccc2Cl)C=C(c2ccc(Cl)cc2)N3)c1 (centres undefined) | +
COc1cccc(NC(=O)CN2CCCN(Cc3cccc(F)c3)S2(=O)=O)c1 | i
COc1ccc(O)c(C2CC(=O)Nc3c2ccc(N2CCCC2)c3C)c1 (centres undefined) | i
Cc1ccsc1-c1nccn1CCc1nc(-c2cccnc2)n[nH]1 | i
c1cnc(-c2nc(Cn3cnnc3)cs2)nc1 | i
COc1ccc(CNc2nc3nc(CNc4cc(Cl)ccc4OC)cc(=O)n3[nH]2)cc1 | i
Cc1ccc(C(=O)CN(c2nc3nc(C)c(Cl)c(C)n3n2)S(=O)(=O)c2ccc(C)cc2)cc1 | i
CC(c1cccc(-c2cccc3c(N)ccnc23)c1)N(C)C (centres undefined) | +
Cc1ccc(C(=O)Nc2nc3n(n2)C(c2ccc(F)cc2)C=C(c2ccc(C)cc2)N3)cc1 (centres undefined) | i
Cc1ccc(S(=O)(=O)N2CCN(Cc3nc4cccnc4n3-c3ccccc3)CC2)cc1C | i
Cc1ccc(Nc2cc(C(C)C)nc3nc(-c4cccnc4)nn23)cc1Cl | i
CCC(=O)Nc1nc2cc(NC(=O)C3CCN(S(=O)(=O)N4CCOCC4)CC3)ccc2s1 | i
SMILES | FECH block
O=C(c1ccc[nH]c1=O)N1CCc2[nH]nc(C(c3ccccc3)c3ccccc3)c2C1 | i
CCCc1c(C)nc2ncnn2c1Sc1ccc(NC(=O)c2c(OC)cccc2OC)cc1 | i
COc1ccc(CN2CCCN(CC(=O)Nc3ccc4c(c3)OCCO4)S2(=O)=O)cc1 | i
Cc1ccc(NC(=O)CNCCNc2ncccc2C)c(C)c1 | +
Cc1oc(-c2ccccc2Cl)cc1C(=O)NCCN1CCNC1=O | i
O=C(O)c1ccc(-n2c(Cc3ccccc3F)n[nH]c2=O)cc1 | i
CCOc1ccc(NC(=O)CSc2nc(-c3ccc4c(c3)OCO4)nc3cc(=O)[nH]n23)cc1 | i
COc1ncc(-c2nccn2C(C)Cc2ccsc2)cn1 (centres undefined) | i
COc1ccc(-c2cc(C(=O)Nc3ccc(C)cc3C)[nH]n2)cc1S(N)(=O)=O | i
Cc1cccc(N(CC(=O)NCCN2CCNC2=O)S(C)(=O)=O)c1 | +
COc1ccc(C(=O)Nc2nc3n(n2)C(c2c(F)cccc2Cl)C=C(c2ccccc2)N3)cc1 (centres undefined) | i
Cc1ccc(C2=CC(c3ccc(Cl)cc3)n3nc(NC(=O)c4cccc(C)c4)nc3N2)cc1 (centres undefined) | i
Cc1ccc(NC(=O)CN2CCN(Cc3ccccc3C)S2(=O)=O)c(C)c1 | +
Cc1ccc(-c2nnc(-c3nc(NCCC(C)C)c4ccccc4n3)o2)cc1 | i
COc1ccc(NC(=O)N2CCN(c3cc(-c4ccccc4C)ncn3)CC2)cc1 | i
Cc1ccc2[nH]c(CN(C)Cc3nc(-c4cccnc4)no3)nc2c1C | +
CCc1nc2nc(C)[nH]n2c(=O)c1NC(=O)Nc1ccc(C)c(Cl)c1 | i
CC(CO)CN(Cc1ccccc1)Cc1nn(C)c2cccc(Cl)c12 (centres undefined) | i
Cc1ccccc1NC(=O)C1CCN(c2ncnc3c2nc2n3CCCCC2)CC1 | i
O=C(CCN1CCCCO1)N(Cc1ccccc1)Cc1nccs1 | i
CCCCN(c1nc2nc(C)cc(C)n2n1)S(=O)(=O)c1ccc(C)cc1 | i
O=C(CN1CCN(Cc2ccccc2Cl)S1(=O)=O)NCc1ccccc1 | i
O=C(NC1CC1)C1CCN(c2ccc(-c3cccs3)nn2)CC1 | i
CCN(CC)C(=O)c1cn(C2CCN(c3ccc(Cl)cn3)CC2)nn1 | i
Cc1cc(C)c(S(=O)(=O)NCCn2c(-c3ccccc3)nc3cccnc32)cc1C | i
SMILES | FECH block
Cc1cccc(NC(=O)CSCc2nc(-c3ccccc3)no2)c1C | i
CCOc1ccc(-n2cnnc2)cc1-n1cccc1 | i
O=C(CCSc1ccc2c(c1)OCCO2)NCC1CCS(=O)(=O)C1 (centres undefined) | i
Cc1cccc(CN2CCCN(CC(=O)Nc3ccc(C)c(C)c3)S2(=O)=O)c1 | +
CCN(Cc1nc(COC)no1)Cc1ccnc2ccccc12 | i
Cc1cc(-c2ccccc2C(F)(F)F)nc(N)n1 | i
O=C(CC1CCN(S(=O)(=O)c2ccccc2)CC1)N1CCCCC1 | i
Cn1ccc2c(-c3cccc(O)c3)ccnc21 | i
CCCc1cc(Sc2ccc(NC(=O)c3cccc(OC)c3)cc2)n2ncnc2n1 | +
CCOc1ccc(-c2ccnc(CC3CCN(C)CC3)n2)cc1C(=O)O | i
CC(NC(=O)CCNC(=O)c1ccc(F)cc1)c1cnn(-c2ccccc2)c1 (centres undefined) | i
C=Cn1cc(CN2CCC(CNC(=O)NC(C)(C)C)CC2)cn1 | i
Nc1cc(-c2ccc(Cl)c(Cl)c2)ncn1 | i
COc1ccc(N2C(=O)CCS2(=O)=O)cc1S(=O)(=O)Nc1c(C)cc(C)cc1C | i
CCn1c(CNS(=O)(=O)c2ccc(C)cc2)nc2cccnc21 | i
Cn1nc(C(=O)NCc2ccccc2)c2c1CCN(C(=O)C1CCC1)C2 | +
CCOc1ccc(NC(=O)CN2CCCN(Cc3ccc(F)cc3)S2(=O)=O)cc1 | +
Cc1ccc(-n2c(CN3CCN(S(=O)(=O)c4cccc(C)c4)CC3)nc3cccnc32)cc1 | i
CCc1c(C)nc2ncnn2c1Sc1ccccc1NC(=O)c1ccc(F)cc1 | +
CCCc1c(C)nc2ncnn2c1Sc1ccccc1NC(=O)c1cccc(Cl)c1 | i
CCc1cc(Sc2ccc(NC(=O)c3ccccc3OC)cc2)n2ncnc2n1 | i
C=CCn1cc(CN(C)C(C)CC(=O)NC)c(C)n1 (centres undefined) | i
COCc1nnc(NC(=O)CN2CCN(C(=O)C3CCCO3)CC2)s1 (centres undefined) | i
CCC(=O)Nc1ccccc1Sc1c(C)c(C)nc2nc(-c3ccccc3)nn12 | +
CCCNC(=O)c1[nH]cnc1C(=O)NC1CCc2ccccc21 (centres undefined) | i
CCc1nc(OCC(=O)NCc2ccccc2Cl)c2c(C)c(C)oc2n1 | i
